About 5,100 (32%) of roughly 16,000 compounds were called active. Another 25% or so got no clear call; they are omitted. The call rests on the fitted dose curve; in most records, active means well fitted curve in the direction sought with a large enough effect; inconclusive means small, poorly fitted or top-dose-only effect, or effect the other way; inactive means no such curve, though single readings can be large or run the other way. This is one part of the list.
On the % scale 0 is the no-effect control and ±100 the full control effect.

For this test, the target named is Cytochrome P450 3A4 (Homo sapiens) (UniProt P08684). In words: Cytochrome panel assay with activity outcomes. To be noted: recombinant CYP, pro-luciferin dealkylation, luminescence, p450-cyp3a4; series mostly up to 57.1 µM.
Cytochrome P450 3A4 (Homo sapiens), sequence (P08684 whole entry, looked up): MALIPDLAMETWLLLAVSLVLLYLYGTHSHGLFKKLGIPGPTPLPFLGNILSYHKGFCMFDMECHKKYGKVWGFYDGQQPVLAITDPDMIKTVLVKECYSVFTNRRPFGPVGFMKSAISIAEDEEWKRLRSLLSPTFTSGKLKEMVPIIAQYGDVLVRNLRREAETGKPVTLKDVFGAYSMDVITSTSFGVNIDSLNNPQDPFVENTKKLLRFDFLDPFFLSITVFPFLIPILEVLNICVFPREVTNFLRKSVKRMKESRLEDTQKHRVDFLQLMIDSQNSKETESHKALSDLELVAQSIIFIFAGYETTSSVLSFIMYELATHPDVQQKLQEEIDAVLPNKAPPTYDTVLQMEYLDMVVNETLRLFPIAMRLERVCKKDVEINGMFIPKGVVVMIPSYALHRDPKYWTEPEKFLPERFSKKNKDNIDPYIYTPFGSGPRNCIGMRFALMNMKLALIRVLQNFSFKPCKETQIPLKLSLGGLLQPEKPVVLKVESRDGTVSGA
Regarding `O=[N+]([O-])c1ccc(N2CCNCC2)cc1NCC1CCCO1` (stereo unspecified), the activity, negative = inhibition result was “inactive”.
Still for that read-out and setting: then `NC[C@H](O)c1ccc(O)cc1`, with “inactive”.
For `Cc1ccc2c(c1)N(CCC(=O)N1CCC3(CC1)OCCO3)C(=O)C(C)O2` (stereo unspecified), the AC50 was 2 µM (active).
Regarding `NCCP(=O)(O)O`, the activity, negative = inhibition was -6.9% [at 11.4 µM] (inactive).
Regarding `CCN1C[C@@]2(COC)CC[C@H](OC)[C@]34[C@@H]1[C@]1(OCO[C@@]15C[C@@H](OC)C1C[C@H]3[C@H]5[C@@H]1OC)[C@H](O)[C@@H]24`, the activity, negative = inhibition result was “inactive”.
The same measure, in the same setting: then `CC[N+](CC)(CCCNC1=CC(=O)C(NCCC[N+](CC)(CC)Cc2ccccc2)=CC1=O)Cc1ccccc1`, with “inactive”; and `CCCN1CCC[C@H](c2cccc(O)c2)C1`, with “inactive”.
Take `CC(=O)OCC1=C(C(=O)O)N2C(=O)[C@@H](N)[C@@H]2SC1`: the activity, negative = inhibition result was “inactive”.
On the same count and under the same terms, the entry for `CS(=N)(=O)CC[C@@H](N)C(=O)O` (stereo partly specified) is “inactive”.
Same read-out and setting: then `O[C@@H]1[C@H](O)[C@H]2[C@@H](O)CCN2C[C@@H]1O`, with “inactive”.
For the compound `O=C(Oc1ccccc1)N1CCC2(CCN(Cc3ccncc3)CC2)CC1`, the AC50 was 12.6 µM (active).
In the case of `NCc1cc(=O)[nH]o1`, the activity, negative = inhibition entry is “inactive”.
`O=C1c2ccccc2-c2cc([N+](=O)[O-])c([N+](=O)[O-])cc21`: the AC50 was 0.501 µM (active).
As for `N#CC(C#N)=Cc1cc(O)c(O)c(O)c1`, the half-maximal activity concentration (AC50) is 10 µM (active).
Take `C[C@@]12CC(=O)[C@H]3[C@@H](CCC4=CC(=O)CC[C@]43C)[C@H]1CCC2=O`: the activity, negative = inhibition entry was “inactive”.
As to `O=[As](O)(O)c1ccc(N=Nc2ccc(O)cc2)cc1`, the activity, negative = inhibition is -4.07% [at 11.4 µM] (inactive).
The same measure, in the same setting: then `CCCN1CCO[C@@H]2c3cc(O)ccc3OC[C@H]21`, with “inactive”.
On to `CC(C)CNC(=S)NC1CC2CCCC(C1)N2Cc1ccco1` (stereo unspecified), for which the activity, negative = inhibition was 2.91% [at 2.29 µM] (inactive).
Consider `CC[C@]1(C2=NCCN2)Cc2ccccc2O1`, for which the activity, negative = inhibition entry was “inactive”.
On the same count and under the same terms, the entry for `N[C@@H]1C=CC=C(C(=O)O)C1` is “inactive”; for `O=C1CCCN1CC#CCN1CCCC1` it is “inactive”.
Still for that read-out and setting: the entry for `CCN(CC)C1=NC(=[N+](CC)CC)c2ccccc21` is “inactive”; for `COC(=O)C1=CCCN(C)C1` it is “inactive”.
The same measure, in the same setting: the entry for `COc1ccc(OC)c([C@H](O)[C@H](C)N)c1` is “inactive”.
With `COc1ccc2[nH]c(C(=O)c3ccccc3)cc2c1`, the AC50 is 7.94 µM (active).
As for `CCCC[N+]1(C)[C@@H]2CC(OC(=O)[C@@H](CO)c3ccccc3)C[C@H]1[C@H]1O[C@H]12` (stereo partly specified), the activity, negative = inhibition result was “inactive”.
Same read-out and setting: the entry for `CP(=O)(O)CCCN` is “inactive”.
On the same count and under the same terms, the figure for `COc1ccc(C[C@H]2c3cc(OC)c(OC)cc3CCN2C)cc1OC` is -26.2% [at 25.6 µM] (inactive); for `CC1=C(C)[N+](=O)C2(O)CCCCC2(C)N1[O-]` (stereo unspecified) it is “inactive”.
Same read-out and setting: then `Cn1c[n+](C)cc1C(O)c1ccccc1` (stereo unspecified), with 1.92% [at 2.29 µM] (inactive); and `NC(N)=NS(=O)(=O)c1ccc(N)cc1`, with “inactive”.
Consider `COc1ccc(C(=O)OC2C[C@H]3CC[C@@H](C2)N3C)cc1OC` (stereo partly specified), for which the activity, negative = inhibition is -8.39% [at 25.6 µM] (inactive).
The same measure, in the same setting: then `O=C1CC[C@@]2(O)[C@H]3Cc4ccc(O)c5c4[C@@]2(CCN3CC2CC2)[C@@H]1O5`, with “inactive”; and `CN(C)[C@@H]1C(=O)C(C(N)=O)=C(O)[C@]2(O)C(=O)C3=C(O)c4c(O)cccc4[C@@](C)(O)[C@H]3[C@H](O)[C@@H]12`, with “inactive”.
For the compound `CC(C)COC(=O)OCN1C(=O)CN(CCN2CC(=O)N(COC(=O)OCC(C)C)C(=O)C2)CC1=O`, the half-maximal activity concentration (AC50) was 25.1 µM (active).
Turning to `COc1cc2c(cc1OC)[C@@]13CCN4C=C5CCO[C@H]6CC(=O)N2[C@@H]1[C@@H]6[C@H]5C[C@H]43`, the activity, negative = inhibition was 13.3% [at 11.4 µM] (inactive).
On the same count and under the same terms, then `C[C@]12CC[C@H]3c4ccc(O)cc4CC[C@@H]3[C@H]1CC[C@@H]2OC(=O)CCc1ccccc1`, with -2.52% [at 11.4 µM] (inactive); and `COc1ccc(C[C@@H]2NC[C@H](O)[C@@H]2OC(C)=O)cc1`, with “inactive”.
Consider `CC(C)CN1CC2(CCN(C(=O)Oc3ccccc3)CC2)C1`, for which the activity, negative = inhibition entry is “inactive”.
Still for that read-out and setting: then `O[C@@H](c1cc(-c2ccccc2)nc2c1ccc1ccccc12)[C@@H]1CCCCN1`, with -0.102% [at 11.4 µM] (inactive).
Regarding `C=C(CC1(CNP(=O)(c2ccccc2)c2ccccc2)CC1)c1ccccc1`, the AC50 is 3.98 µM (active).
As to `C[C@@H]1[C@H]2C=C[C@@H]1[C@@H](c1c3ccc(=O)c(O)c-3oc3c(O)c(O)ccc13)[C@@H]2C(=O)O`, the activity, negative = inhibition is -0.366% [at 11.4 µM] (inactive).
For the compound `CO[C@@H](C)[C@](O)(C(=O)OCC1=CCN2CC[C@@H](O)[C@H]12)C(C)C`, the activity, negative = inhibition entry is “inactive”.
As to `C=C1[C@@H]2C[C@@]3([C@H]1O)[C@H]1C[C@@H]4[C@@]5(C)CC[C@H](O)[C@]4([C@H]1N(CC)C5)[C@H]3C[C@H]2O`, the activity, negative = inhibition entry is “inactive”.
Take `CCC1C(=O)OCC1Cc1cncn1C` (stereo unspecified): the concentration at half-maximal activity (AC50) was 15.8 µM (active).
For the compound `O=C(Nc1cccc(F)c1)N1CCCC2(CCN(C(=O)Oc3ccccc3)CC2)C1`, the half-maximal activity concentration (AC50) was 15.8 µM (active).
For `CCCN(CCC)[C@H]1CCc2c(F)ccc(O)c2C1`, the activity, negative = inhibition entry is “inactive”.
Still for that read-out and setting: the figure for `O=C(O)CNC(=O)[C@@H](CS)Cc1ccccc1` is -3.06% [at 25.6 µM] (inactive); for `C[C@H](Br)C(=O)c1ccc2cc(Br)c3ccccc3c2c1` it is -23.5% [at 11.4 µM] (inactive); for `OCc1cnc[nH]1` it is “inactive”.
The same measure, in the same setting: the figure for `CNC(C)(C)Cc1ccccc1` is -9.59% [at 25.6 µM] (inactive).
